In all, about 16,000 compounds went through this assay and about 5,100 (32%) were called active. Another 25% or so got no clear call; they are omitted. The call rests on the fitted dose curve; in most records, active means well fitted curve in the direction sought with a large enough effect; inconclusive means small, poorly fitted or top-dose-only effect, or effect the other way; inactive means no such curve, though single readings can be large or run the other way. This is one part of the list.
Molecular target: Cytochrome P450 3A4 (Homo sapiens) (UniProt P08684)
Test: Cytochrome panel assay with activity outcomes
Details: recombinant CYP, pro-luciferin dealkylation, luminescence, p450-cyp3a4; series mostly up to 57.1 µM; activity, negative = inhibition: at the top concentration
On the % scale 0 is the no-effect control and ±100 the full control effect.

Chain of Cytochrome P450 3A4 (Homo sapiens) (P08684 whole entry, looked up): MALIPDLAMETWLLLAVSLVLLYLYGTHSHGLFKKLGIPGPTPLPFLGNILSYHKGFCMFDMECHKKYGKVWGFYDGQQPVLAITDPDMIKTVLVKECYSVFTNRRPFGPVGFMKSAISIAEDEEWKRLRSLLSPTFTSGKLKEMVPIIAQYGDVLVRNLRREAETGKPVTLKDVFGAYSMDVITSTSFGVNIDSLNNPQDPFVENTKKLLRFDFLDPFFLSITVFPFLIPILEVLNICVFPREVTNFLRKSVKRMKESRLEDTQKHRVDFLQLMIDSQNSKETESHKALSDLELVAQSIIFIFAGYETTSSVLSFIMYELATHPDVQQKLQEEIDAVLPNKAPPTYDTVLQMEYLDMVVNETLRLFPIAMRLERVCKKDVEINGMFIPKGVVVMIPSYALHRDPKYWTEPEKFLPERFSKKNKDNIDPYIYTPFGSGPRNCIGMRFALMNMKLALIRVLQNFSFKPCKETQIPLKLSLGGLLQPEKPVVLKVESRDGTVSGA

SMILES	activity, negative = inhibition	AC50
CCCNC(=O)OC[C@@H]1O[C@H](CCO/N=C(\C)CCN2CCCCc3nc(C)c(C)cc32)C=C[C@@H]1Oc1ccc(OC)cc1	–	3.16 µM (active)
C/C(=N/S(=O)(=O)c1ccc(Cl)c(Cl)c1)OCC(C)(C)C	-5.85% [at 11.4 µM] (inactive)	–
CCSc1nnc(NC(=O)CSc2nc3c(cc2C#N)CCCC3)s1	–	10 µM (active)
NCCNC(=S)S	-20.2% [at 11.4 µM] (inactive)	–
COc1ccc(NC(=O)N(C2CCCCC2)C(C)c2cccnc2)c(OC)c1 (configuration not stated)	–	10 µM (active)
COC(=O)c1[nH]c2ccc(Br)cc2c1NC(=O)CN1CCCc2ccccc21	-23.9% [at 2.29 µM] (inactive)	–
CC(C)=CCC/C(C)=C/CO/N=C1/C[C@@H](O)[C@@H](O)[C@@H]2[C@@H]3C(=O)N(C(C)(C)C)C(=O)[C@H]3CC[C@H]12	-7.78% [at 11.4 µM] (inactive)	–
CCc1cc2c(=O)c(-c3cnn(-c4ccccc4)c3)coc2c(CN2CCOCC2)c1O	12.2% [at 11.4 µM] (inactive)	–
Cc1nc(NC(=O)c2ccccc2)sc1-c1csc(Nc2ccc(Cl)cc2)n1	3.11% [at 2.29 µM] (inactive)	–
CCOC(=O)Cc1c(C)nc2c(C#N)c[nH]n2c1=O	-0.582% (inactive)	–
COc1ccc2[nH]cc(CCNc3ncnc4ccc(-c5ccc(C(=O)N(C)C)cc5)cc34)c2c1	–	2.51 µM (active)
Cc1cc(C)cc(Oc2coc3cc(OC(=O)c4cccs4)ccc3c2=O)c1	-2.26% (inactive)	–
CCOc1ccccc1/C=C(\C#N)C(N)=O	-4.52% [at 11.4 µM] (inactive)	–
COc1ccc(Oc2c(C=O)c3ccccc3n2C)cc1	–	17.8 µM (active)
NC(=O)c1ccc(-c2nc(-c3ccc4c(c3)OCO4)c(-c3ccccn3)[nH]2)cc1	–	10 µM (active)
CCc1ccc(N(C(=O)c2csnn2)C(C(=O)NC(C)(C)C)c2ccncc2)cc1 (configuration not stated)	–	3.98 µM (active)
COC(=O)COc1ccsc1C(=O)OC	-5.82% (inactive)	–
O=S(=O)(/N=C(\Sc1ccccc1)c1ccccc1)c1ccc(Cl)cc1	-0.323% (inactive)	–
O=C(Nc1ccccc1)N1CC2(CCN(C(=O)c3ccco3)CC2)C1	22.3% (inactive)	–
CCN(CC)c1ccc(/C=N/Nc2nc(C)cc(=O)[nH]2)cc1	–	14.1 µM (active)
O=C(Nc1cnn(Cc2ccc(Cl)cc2Cl)c1)c1cc(-c2cccs2)on1	–	10 µM (active)
O=C(Nc1cccc(F)c1)N1CC[C@@]2(CCCN(C(=O)c3cc(C(F)(F)F)cc(C(F)(F)F)c3)C2)C1	–	15.8 µM (active)
